# Compounds without any hit were thinned out: in the full panel of roughly 79,000, 15% have a hit. Unmarked numbers belong to inactive results. Active and inactive are the calls of the source. Cut-off read from the data, not from the text of the source: active = growth inhibition above about 70%; inactive = the rest. Where a SMILES comes first, the peptide text is derived from it. [ ]: non-standard residue; d: D form. Nva = CCC[CH](N)C(=O)O
# Assay: NCI Yeast Anticancer Drug Screen. Data for the cln2 rad14 strain (AID 165);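 note: 0% = growth equal to vehicle treated cultures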
# Conditions: S. cerevisiae cln2 rad14 strain, at 50.0 µM, active compounds read high
# Method in brief: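 Relative to vehicle controls, growth inhibition of compound-treated cln2 rad14 yeast was recorded.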
row,Compound,growth inhibition
1,Cc1nc2c(cnn2C)cc1CCc1ccccc1,25.1%
2,O=C1C(C(O)(C(F)(F)Cl)C(F)(F)Cl)CCCC1C(O)(C(F)(F)Cl)C(F)(F)Cl (stereo unspecified),99.3% (active)
3,C=CCNCCC1CCCCCC1,8.8%
4,CCCC(N)C(=O)NC(C(=O)O)C(C)C (stereo unspecified) (H-[Nva]-Val-OH; configuration not given here),86% (active)
5,Cc1cc(N)c2cc(NC(=O)Nc3ccc4nc(C)cc(N)c4c3)ccc2n1,95.3% (active)
6,COc1ccc(N=Cc2ccccc2O)cc1,40.9%
7,Cc1cc(Br)c2ccccc2c1N,84.8% (active)
8,c1ccc(-c2cc(Nc3ccc4c(c3)OCO4)c3cc(C4CCCCC4)ccc3n2)cc1,60.4%
9,CCCCCCCCc1cc[n+](C2=C([O-])c3ccccc3C(=O)C2=O)cc1,98.5% (active)
10,CCCCCCCCCCCc1nnc(N)o1,93.3% (active)
11,O=C1OC(OCC#CCOC2OC(=O)C(Cl)=C2Cl)C(Cl)=C1Cl (stereo unspecified),97.8% (active)
12,O=S(=O)(O)CC[S][Sn]([S]CCS(=O)(=O)O)([c]1ccccc1)[c]1ccccc1 (tested in a mixture with another compound),79.8% (active)
13,CC(C)NC(=O)OCCS(=O)c1c(Cl)c(Cl)nn1C (stereo unspecified),97.7% (active)
14,CN1N=C2c3ccccc3CC[C@H]2C1c1cccc(O)c1 (stereo partly specified),43.8%
15,O=C1CSC(=S)N1/N=C/c1ccc(Cl)c([N+](=O)[O-])c1,-37.7%
16,O=C(O)CCCCCCCCC(=O)CCl,97.5% (active)
17,O=C(NC1CCN(Cc2ccccc2)CC1)c1ccccc1I,81% (active)
18,Cc1ccc(Nc2nc3c(s2)C(=O)c2ccccc2C3=O)cc1,97.8% (active)
19,O=C(/C=C/c1ccccc1)c1cc2c(cc1O)OCO2,13.8%
20,O=[N+]([O-])c1ccc(Sc2ccc([N+](=O)[O-])o2)o1,99.2% (active)
21,CCCCCCCCN(CCCCCCCC)CC(O)c1cc(OCC)nc2ccccc12 (stereo unspecified),93.5% (active)
22,CC(O)CCc1nc2ccccc2[nH]1 (stereo unspecified),57.2%
23,CCCCCCCCCCCCCCCCSC(=NC)NC,98.2% (active)
24,O=C(O)CCC(O)=C1S(=O)(=O)OCCOS1(=O)=O,47.7%
25,CCCCCCCCCCCCCCCCN,98.8% (active)
26,COC1=C(Br)C(=O)N/C1=C(\OC)c1ccccc1,37.9%

# — PubChem BioAssay (NCI)
